About 350 (25%) of roughly 1,400 compounds were called active. Inconclusive results (about 2%) are left out. How the calls were made is not given here. Only a sample is shown. Potency and affinity values are given separately.

This experiment is described as follows: inhibitors of Clostridioides difficile proliferation – 4-point retest, confirmation (AID 1224921).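 Further: plate controls were DMSO wells for no effect and levofloxacin 16 µg/mL wells for full effect.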 As to conditions: Clostridioides difficile clinical isolate growth, OD600, 24 h, stronger effect = lower value; at 30 µM unless noted.
For the compound `CO[C@@H]1CN(C)C(=O)c2cc(NC(=O)Nc3c(C)noc3C)ccc2OC[C@@H](C)N(C(=O)Nc2cccc(Cl)c2)C[C@H]1C`, the max activity was 14.7% (inactive). Turning to `C[C@H](CO)N1C[C@H](C)[C@@H](CN(C)C(=O)NC2CCCCC2)Oc2c(NC(=O)Nc3ccc(F)cc3)cccc2C1=O`, the max activity is 20.1% (inactive). Turning to `C[C@@H]1CN([C@H](C)CO)C(=O)c2cccc(NC(=O)Nc3ccc(C(F)(F)F)cc3)c2O[C@H]1CN(C)C(=O)NC1CCCCC1`, the max activity is 34.6% (inactive). For `C[C@H](CO)N1C[C@H](C)[C@@H](CN(C)C(=O)NC2CCCCC2)Oc2c(NC(=O)Nc3ccc(C(F)(F)F)cc3)cccc2C1=O` the value was 28.8% (inactive); for `CC(C)NC(=O)N(C)C[C@H]1Oc2c(NC(=O)Nc3ccc(C(F)(F)F)cc3)cccc2C(=O)N([C@@H](C)CO)C[C@H]1C`, 34.2% [at 8 µM] (inactive); for `Cc1ccc(-c2cnc3c(c2)C(=O)N([C@@H](C)CO)C[C@@H](C)[C@@H](CN(C)C(=O)c2cccc(F)c2)O3)cc1`, 28.4% (inactive).

For `CC(C)[C@H](C)NC(=O)N(C)C[C@@H]1OCc2ccccc2-c2ccccc2C(=O)N([C@@H](C)CO)C[C@H]1C`, the max activity is -10.9% [at 1.95 µM] (inactive). As to `CO[C@H]1CN(C)C(=O)c2ccc(NS(=O)(=O)c3ccc(C)cc3)cc2OC[C@@H](C)N(C(=O)NC(C)C)C[C@H]1C`, the max activity is 6.95% (inactive). As to `C[C@@H]1CN([C@H](C)CO)S(=O)(=O)c2ccc(C#CCC3CCCC3)cc2O[C@@H]1CN(C)C(=O)CC1CC1`, the max activity was 36.7% (inactive). In the case of `Cc1noc(C)c1NC(=O)N[C@@H]1CC[C@H](CC(=O)Nc2ccc(-c3ccccc3)cc2)O[C@@H]1CO`, the max activity was 42% (inactive). Consider `CCN1C[C@@H](C)[C@H](OC)CN(C)C(=O)c2cc(NC(=O)NC(C)C)ccc2OC[C@H]1C`, for which the max activity was 16.9% (inactive). For the compound `CC(C)CC#Cc1ccc2c(c1)O[C@H](CN(C)Cc1cccnc1)[C@H](C)CN([C@@H](C)CO)S2(=O)=O`, the max activity is 26.5% (inactive).

As to `N#C[C@H]1[C@H](c2ccc(C#Cc3ccccc3F)cc2)[C@@H](CO)N1C(=O)C1CCCCC1`, the max activity was 15.2% [at 1.95 µM] (inactive). As for `CCC(=O)Nc1ccc2c(c1)OC[C@@H](C)N(Cc1ccccc1)C[C@H](C)[C@@H](OC)CN(C)C2=O`, the max activity was 21.5% (inactive).

For `COc1ccc(CN(C)C[C@H]2OCCCC[C@H](C)Oc3ccc(NC(=O)Nc4ccc(C(F)(F)F)cc4)cc3C(=O)N([C@H](C)CO)C[C@H]2C)cc1`, the max activity is 38.6% [at 1.95 µM] (inactive). As for `COc1ccc(CN(C)C[C@@H]2OCCCC[C@H](C)Oc3ccc(NC(=O)Nc4ccc(F)cc4)cc3C(=O)N([C@@H](C)CO)C[C@H]2C)cc1`, the figure is 23.6% (inactive). As for `COc1ccc(CN(C)C[C@H]2OCCCC[C@@H](C)Oc3ccc(NC(=O)Nc4ccc(C(F)(F)F)cc4)cc3C(=O)N([C@@H](C)CO)C[C@H]2C)cc1`, the max activity is 38.8% [at 1.95 µM] (inactive). As to `COc1ccc(CN(C)C[C@@H]2OCCCC[C@H](C)Oc3ccc(NC(=O)Nc4ccc(C(F)(F)F)cc4)cc3C(=O)N([C@@H](C)CO)C[C@H]2C)cc1`, the max activity was 21.3% [at 8 µM] (inactive). As for `COc1ccc(CN(C)C[C@H]2OCCCC[C@H](C)Oc3ccc(NC(=O)Nc4ccc(C(F)(F)F)cc4)cc3C(=O)N([C@H](C)CO)C[C@@H]2C)cc1`, the figure is 35.8% (inactive); as for `COc1ccc(CN(C)C[C@@H]2OCCCC[C@@H](C)Oc3ccc(NC(=O)Nc4ccc(C(F)(F)F)cc4)cc3C(=O)N([C@H](C)CO)C[C@H]2C)cc1`, 35.6% [at 8 µM] (inactive). As for `COc1cccc(C#Cc2ccc([C@H]3[C@@H](CO)N(C(=O)C4CC4)[C@H]3C#N)cc2)c1`, the max activity is 19.6% (inactive). For the compound `CO[C@@H]1CN(C)C(=O)c2cc(NC(=O)c3ccccc3)ccc2OC[C@H](C)N(C)C[C@H]1C`, the max activity was 6.89% [at 8 µM] (inactive). `CO[C@@H]1CN(C)C(=O)c2cc(NS(=O)(=O)c3cn(C)cn3)ccc2OC[C@@H](C)N(Cc2cccc(Cl)c2)C[C@H]1C`: the max activity was 31.5% (inactive).

Consider `C[C@H](CO)N1C[C@H](C)[C@@H](CN(C)C(=O)NC2CCCCC2)Oc2c(NC(=O)Nc3cccc4ccccc34)cccc2C1=O`, for which the max activity is 61.2% (inactive). Take `C[C@@H]1CCCCO[C@@H](CN(C)Cc2ccc3c(c2)OCO3)[C@H](C)CN([C@H](C)CO)C(=O)c2cc(NC(=O)Nc3ccc(F)cc3)ccc2O1`: the max activity is 18% (inactive). On to `CCCN1C[C@@H](C)[C@H](OC)CN(C)C(=O)c2cc(NC(=O)Nc3cccc(OC)c3)ccc2OC[C@H]1C`, for which the max activity is -7.34% [at 1.95 µM] (inactive). For `CCCN1C[C@@H](C)[C@H](OC)CN(C)C(=O)c2ccc(NC(=O)Nc3c(C)noc3C)cc2OC[C@@H]1C` the value was 21.5% (inactive); for `CCCN1C[C@@H](C)[C@H](OC)CN(C)C(=O)c2ccc(NC(=O)CC)cc2OC[C@@H]1C`, 3.36% (inactive). For `COc1ccc(NC(=O)Nc2ccc3c(c2)[C@@H]2C[C@@H](CC(=O)NCc4ccccc4F)O[C@H](CO)[C@@H]2O3)cc1`, the max activity was -14.3% (inactive). For `C[C@@H]1CN([C@@H](C)CO)C(=O)c2cccc(NS(=O)(=O)c3ccc(Cl)cc3)c2O[C@@H]1CN(C)Cc1ccc(C(F)(F)F)cc1` the value was 20.4% [at 1.95 µM] (inactive); for `Cc1ccc(S(=O)(=O)Nc2ccc3c(c2)C(=O)N([C@H](C)CO)C[C@@H](C)[C@H](CN(C)Cc2ccc(Cl)c(Cl)c2)OCCCC[C@H](C)O3)cc1`, 39% [at 1.95 µM] (inactive); for `CCCN(C)C[C@H]1OCCCC[C@H](C)Oc2ccc(NS(=O)(=O)c3c(C)noc3C)cc2C(=O)N([C@@H](C)CO)C[C@@H]1C`, 19% [at 8 µM] (inactive). `C[C@@H]1CN([C@@H](C)CO)C(=O)c2cc(NC(=O)Nc3ccc(F)cc3)ccc2O[C@@H](C)CCCCO[C@H]1CN(C)Cc1ccc2c(c1)OCO2`: the max activity is 20.9% (inactive). Regarding `COc1ccc(CN(C)C[C@H]2OCCCC[C@H](C)Oc3ccc(NC(=O)Nc4ccc5c(c4)OCO5)cc3C(=O)N([C@H](C)CO)C[C@H]2C)cc1`, the max activity was 21.6% (inactive). Take `C[C@H](CO)N1C[C@H](C)[C@@H](CN(C)Cc2ccc3c(c2)OCO3)OCCCC[C@H](C)Oc2ccc(NC(=O)Nc3ccc4c(c3)OCO4)cc2C1=O`: the max activity is 12.4% (inactive).

On to `Cc1ccc(S(=O)(=O)Nc2ccc3c(c2)C(=O)N([C@@H](C)CO)C[C@H](C)[C@@H](CN(C)Cc2ccc(Cl)c(Cl)c2)OCCCC[C@@H](C)O3)cc1`, for which the max activity is 8.85% (inactive). As to `C[C@@H]1CCCCO[C@@H](CN(C)Cc2ccc3c(c2)OCO3)[C@H](C)CN([C@@H](C)CO)C(=O)c2cc(NC(=O)Nc3ccc4c(c3)OCO4)ccc2O1`, the max activity is 14.9% (inactive).

With `COc1ccc(CN(C)C[C@H]2OCCCC[C@@H](C)Oc3ccc(NC(=O)Nc4ccc5c(c4)OCO5)cc3C(=O)N([C@H](C)CO)C[C@H]2C)cc1`, the max activity was 17.6% (inactive). Regarding `C[C@@H]1CN([C@@H](C)CO)C(=O)Cc2cc(NS(C)(=O)=O)ccc2O[C@H]1CN(C)Cc1ccccc1`, the max activity was 38.5% [at 35 µM] (inactive). For the compound `N#C[C@H]1[C@@H](c2ccccc2)[C@@H](CO)N1S(=O)(=O)c1ccc(-c2ccccc2)cc1`, the max activity is 40.9% (inactive).

For `Cc1ccc(-c2cnc3c(c2)C(=O)N([C@@H](C)CO)C[C@H](C)[C@@H](CN(C)C(=O)c2ccccc2)O3)cc1`, the max activity was -9.22% [at 0.5 µM] (inactive). As to `CN(C)CC(=O)N[C@H]1C=C[C@H](CC(=O)NCCN2CCCCC2)O[C@@H]1CO`, the max activity is 12.7% [at 8 µM] (inactive). As for `N#C[C@H]1[C@@H](c2ccc(-c3ccccc3)cc2)[C@@H](CO)N1C(=O)Cc1ccncc1`, the max activity is 13.6% (inactive).

Turning to `CCC(=O)N[C@@H]1C=C[C@@H](CC(=O)OC)O[C@H]1CO`, the max activity was -12.2% [at 8 µM] (inactive). Regarding `C[C@@H]1CN([C@H](C)CO)S(=O)(=O)c2ccc(C#CCC3CCCC3)cc2O[C@@H]1CN(C)C(=O)c1ccccn1`, the max activity was 46.2% [at 8 µM] (inactive). Turning to `C[C@@H]1CN([C@H](C)CO)C(=O)c2cccc(N(C)C)c2O[C@H]1CN(C)Cc1ccc(C(F)(F)F)cc1`, the max activity is 26.1% (inactive). As to `CO[C@H]1CN(C)C(=O)c2ccc(NC(=O)c3ccc(F)cc3)cc2OC[C@@H](C)N(C(=O)CN(C)C)C[C@H]1C`, the max activity is -10.6% [at 1.95 µM] (inactive).

In the case of `C[C@@H]1CCCCO[C@H](CN(C)CC2CCCCC2)[C@H](C)CN([C@@H](C)CO)C(=O)c2cc(NC(=O)Nc3cccc4ccccc34)ccc2O1`, the max activity was -10.7% (inactive).

`C[C@H]1CCCCO[C@@H](CN(C)CC2CCCCC2)[C@@H](C)CN([C@@H](C)CO)C(=O)c2cc(NC(=O)Nc3cccc4ccccc34)ccc2O1`: the max activity is 27.7% [at 8 µM] (inactive). Regarding `C[C@@H]1CCCCO[C@H](CN(C)CC2CCCCC2)[C@@H](C)CN([C@H](C)CO)C(=O)c2cc(NC(=O)Nc3cccc4ccccc34)ccc2O1`, the max activity is 12.9% [at 8 µM] (inactive). In the case of `C[C@H](CO)N1C[C@H](C)[C@@H](CN(C)CC2CCCCC2)OCCCC[C@H](C)Oc2ccc(NC(=O)Nc3cccc4ccccc34)cc2C1=O`, the max activity was 21.6% (inactive). As to `C[C@@H]1CN([C@H](C)CO)S(=O)(=O)c2ccc(C#CCC3CCCC3)cc2O[C@H]1CN(C)C(=O)c1ccccn1`, the max activity is 43.5% (inactive). As for `CO[C@@H]1CN(C)C(=O)c2ccc(NC(C)=O)cc2OC[C@@H](C)N(Cc2cc(F)ccc2F)C[C@H]1C`, the max activity was -9.54% [at 8 µM] (inactive).

In the case of `Cc1ccc(-c2ccc3c(c2)O[C@@H](CN(C)Cc2cccnc2)[C@@H](C)CN([C@@H](C)CO)S3(=O)=O)cc1`, the max activity is 35.1% (inactive).

For the origin of these results see PubChem BioAssay AID1224921 (Broad Institute, 2016).
